Bioassay records as filed in PubChem.
This is a sample that favours compounds with a hit; in the whole collection about 7.4% have one here.
FLuc counter – counter-screen for miR-21 project: firefly luciferase inhibitors or activators. hit rate 6.9% among 360,000. purified FLuc, Km substrates, luminescence inhibition. Potency, µM (series often up to 57.5 µM), without a hit: top-dose activity change, negative = inhibition, actives largely listed as inhibitors;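 also: plate controls were vehicle for no effect and reference inhibitor for full effect; nearly all actives have a fitted effect of over 55% in size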
Target sequence (P08659 whole entry, looked up): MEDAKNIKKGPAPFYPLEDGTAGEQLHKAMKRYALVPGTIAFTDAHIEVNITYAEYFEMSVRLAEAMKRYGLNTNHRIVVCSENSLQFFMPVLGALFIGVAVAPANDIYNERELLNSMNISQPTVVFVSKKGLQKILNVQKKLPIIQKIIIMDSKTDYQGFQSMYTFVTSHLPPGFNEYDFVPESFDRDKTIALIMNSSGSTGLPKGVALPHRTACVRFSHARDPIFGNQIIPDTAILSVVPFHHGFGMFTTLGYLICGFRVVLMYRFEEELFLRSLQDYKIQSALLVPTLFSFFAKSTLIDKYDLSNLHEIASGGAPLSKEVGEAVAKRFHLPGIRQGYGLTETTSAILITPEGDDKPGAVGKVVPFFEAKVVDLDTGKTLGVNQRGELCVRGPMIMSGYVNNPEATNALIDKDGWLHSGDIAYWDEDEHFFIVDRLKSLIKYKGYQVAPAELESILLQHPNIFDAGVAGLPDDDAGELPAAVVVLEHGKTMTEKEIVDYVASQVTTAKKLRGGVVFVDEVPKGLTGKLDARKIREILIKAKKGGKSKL
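Purified P. pyralis luciferase (10nM final) with 10uM D-luciferin and 10uM ATP (Km levels) in 50mM Tris acetate pH 7.5, 10mM Mg acetate, 0.01% Tween-20, 0.05% BSA; qHTS 6-point titration, ~60 µM downward; luminescence read.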
p53 reactivation – restores transcriptional activity of mutant p53; H1299 p53-A138V BP100-luciferase reporter, luminescence, 24 h; Potency, µM (series often up to 92.2 µM), without a hit: at the highest dose activity change, positive = activation, usual class: activators; hit rate 0.063% among 320,000; AID 504706; also: % of control where 0% means no effect; nearly all actives have a fitted effect of over 45% in size
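H1299 (p53-null), stable ts p53-A138V + BP100-Luc; 1000 cells/well, Opti-MEM/10% FBS; cpd 4 pt, 1:5; 24 h, 37 deg C, 5% CO2; detection reagent 10 min RT; luminescence.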
Rab9 prom act – Rab9 promoter activation; Huh7 Rab9 promoter-luciferase reporter, luminescence, 24 h; Potency, µM (titrated, usually from 9.22 µM), for inactives: top-dose activation, negative = inhibition, usual class: activators; hit rate 2.8% among 320,000; AID 485297; also: % of control where 0% means no effect; nearly all actives have a fitted effect of over 60% in size
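Huh7 reporter line, Rab9 promoter upstream of luciferase. Compound exposure 24 h at 37 °C in reduced-serum medium with 10% FBS. Read-out: luminescence.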
SMN2 splice up – SMN2 splice variant enhancement. HEK293 SMN2-luciferase splicing reporter, luminescence, 30-36 h. Potency, µM (top dose mostly 46.1 µM), for the others: at the highest dose activity change, positive = activation, most hits filed as activators. hit rate 2.8% among 210,000. AID 1458; also: % of control where 0% means no effect; nearly all actives have a fitted effect of over 55% in size
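HEK293 cells carry an SMN2 minigene-luciferase reporter in which exon 7 inclusion puts luciferase in frame. Cells were seeded at 2000 cells/well, attached for 10-12 hours, then exposed to compounds for 30-36 hours at 37C before ONE-Glo luminescence.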
NPC1 promoter act – activates the NPC1 promoter | Huh7 NPC1 promoter luciferase reporter, 24 h | Potency, µM (series often up to 9.22 µM), for the others: top-dose activation, hits mostly activators | hit rate 2.4% among 320,000; also: % of control where 0% means no effect; nearly all actives have a fitted effect of over 60% in size
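Cells: Huh7 expressing luciferase under the NPC1 promoter, 1500/well. Seeded 2 h, compound added, incubated 24 h at 37 °C. Luciferase reagent, 10 min ambient, then luminescence.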
ELG1 genotox – induces genotoxicity in HEK293T cells with luciferase-tagged ELG1; hit rate 1.3% among 330,000; HEK293T ELG1-luciferase reporter, luminescence, 16 h; Potency, µM (highest dose often 46 µM), without a hit: at the top dose activity change, positive = activation, usual class: activators; also: % of control where 0% means no effect; nearly all actives have a fitted effect of over 60% in size
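After overnight (16 hr) compound treatment at 37 °C, ELG1-luciferase HEK293T cells were lysed with ONE-Glo; luminescence quantified 30 min later at room temperature.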
Starred values were filed as active, the others as inactive; u = inconclusive; x = no result given; [ ] = dose if it differs, or a comment. Calls follow the shape of the dose curve; as a rule, active = well fitted curve in the direction sought with a large enough effect; inconclusive = small, poorly fitted or top-dose-only effect, or another doubt; inactive = no such curve, though single readings can be large; an effect the other way counts as inactive or inconclusive. Potency is read from the fitted curve at half-maximal effect.

SMILES	FLuc counter	p53 reactivation	Rab9 prom act	SMN2 splice up	NPC1 promoter act	ELG1 genotox
O=C(Nc1cccc(NC(=O)c2cccs2)c1)c1ccc2c(c1)OCO2	15µM*	-1%	7%	28%	10%	-2%
O=C(CSc1nccn1Cc1ccc(Cl)cc1)Nc1ccc2c(c1)OCO2	-17%	x	x	x	x	x
COC(c1ccccc1)c1nnc(CCC(=O)N(C)Cc2cccc(-n3cccn3)c2)o1 (centres undefined)	15µM*	11%	u	x	4%	u
CCc1nnc(NC(=O)Cc2ccc(OC)c(OC)c2)s1	-2%	3%	-10%	-4%	-5%	1%
Cc1ccccc1-n1c(SCc2csc(Nc3ccccc3)n2)nnc1-c1cccnc1	u	-11%	-1%	-13%	0%	-8%
CCC/C=C(\CCC)C(NS(=O)(=O)c1ccc(-c2ccccc2)cc1)c1ccc(C(=O)OC)cc1 (centres undefined)	x	x	x	-5%	x	x
Cc1cccc(OCCn2nnc3ccccc32)c1C	17µM*	x	27%	x	u	u
COc1ccc(NC(=O)c2csc(Cc3ccccc3)n2)cc1	6.7µM*	u	u	-15%	26%	u
COc1cc(N/N=C(\C)c2ccc(N)cc2)nc(-c2ccccc2)n1	15µM*	3%	28%	9%	7%	-5%
Cc1cc(C)n2nc(/C(C#N)=C/c3ccccn3)c(C#N)c2n1	-6%	0%	-4%	-1%	-11%	18%
CC(=O)c1ccc(NC(=O)Nc2sc3nc4n(c(=O)c3c2C)CCC(C)CC4)cc1 (centres undefined)	1%	x	x	6%	x	x
COC(=O)c1ccc(Cn2nc(-c3ccc(C)cc3)ccc2=O)cc1	-5%	-1%	-2%[1.84 µM]	4%	-4%	0%
O=C(NC1=NCCS1)C1COc2ccccc2O1 (centres undefined)	0.24µM*	-11%	u	x	0.025µM*	u
Cc1cc(C)n(/N=C/c2ccc(O)cc2)c(=O)c1C#N	1%	-1%	-2%	x	-2%	0%
COc1ccc(-c2cc(=Nc3ccc(C(=O)O)cc3)c3cc(C)ccc3o2)cc1	9.5µM*	30%	u	18µM*	u	u
CS(=O)(=O)c1ccc([C@H](O)[C@H](CO)NC(=O)C(Cl)Cl)cc1	x	x	x	-13%[20.6 µM]	x	x
CC(=O)NNc1ncnc2c1cnn2-c1ccc(C)cc1	u	23%	5%	x	-3%	u
COc1ccccc1CNc1ccc(Br)cn1	u	16%	9%	x	27%	12%
O=C(CN1C(=O)/C(=C/c2cccc(Br)c2)SC1=S)NCCCN1CCOCC1	21µM*	-9%	6%	x	5%	-3%
COc1ccccc1C(C)NCC(=O)Nc1ccccc1C(F)(F)F (centres undefined)	-9%	-11%	6%	4.5µM*	-1%	-5%
COC(=O)c1cc2c(=O)c3ccccc3oc2nc1/C=C/N(C)C	u	2%	0%	x	-3%	-2%
O=C(CCc1nnc(-c2ccc3c(c2)OCO3)o1)N1CCC(c2ccc(F)cc2)C1 (centres undefined)	19µM*	8%	u	x	14%	u
O=C(Nc1ccc2c(c1)OCO2)Nc1ccc(Cl)cc1Cl	4.8µM*	10%	u	u	u	u
O=C(Cc1csc(NC(=O)Nc2ccc(Cl)cc2)n1)NCc1cccnc1	3µM*	15%	24%	x	24%	0%
COC(=O)c1ccccc1NC(=O)Cn1c(=O)n(CCCCC(=O)NCc2ccc3c(c2)OCO3)c(=O)c2ccccc21	-16%	x	x	-2%	x	x
SMILES	FLuc counter	p53 reactivation	Rab9 prom act	SMN2 splice up	NPC1 promoter act	ELG1 genotox
O=C(c1ccncc1)N1CCC2(CC1)CN(c1ccncc1)C2	x	x	x	5%	x	x
COc1ccc(Cn2c(-c3ccc(OC)cc3)nc3ccccc32)cc1	u	-12%	-2%	-38%	-2%	-4%
O=C(Nc1ccc(Cl)cc1)OCc1ccccn1	12µM*	u	2.2µM*	13µM*	2.5µM*	18%
Cc1ccc(CN2C(=O)C(O)(c3c[nH]c4ccccc34)c3cc(Cl)ccc32)cc1 (centres undefined)	5%	x	x	8%	x	x
Cc1ccc(-c2cnn(-c3ccccc3)c2N)cc1	1.3µM*	u	1.1µM*	x	0.45µM*	u
COc1ccc(Br)cc1C(=O)Nc1ccc(O)cc1	u	-16%	2%	28µM*	7%	15%
O=C(N/N=C/c1ccccc1C(=O)O)c1cccc(S(=O)(=O)N2CCCCC2)c1	-3%	7%	-4%	x	-8%	-2%
CCCOc1ccc(C(=O)Nc2ccc(Cl)cn2)cc1	0.85µM*	11%	0.5µM*	u	0.71µM*	u
CCN(CC)c1ccc(C(=O)NN)cc1	-4%	-1%	-2%	-5%	-3%	10%
Cc1nc(N)nc(N/N=C/c2ccccc2)n1	-17%	3%	2%	x	10%	12%
COc1ccc(C(=O)/C=C2/C(=O)Nc3ccccc32)c(OC)c1	8.5µM*	-17%	0%	x	1%	-5%
CCCOC(=O)c1ccc(NC(=O)c2cnccn2)cc1	u	u	u	-5%	u	19%
COc1ccc(/C=C/c2cc(OC)c(OC)cc2CC[N+](C)(C)C)cc1	x	x	x	0%	x	x
Cc1nc(C)c(C(=O)Nc2ncc([N+](=O)[O-])s2)o1	1.9µM*	3%	u	0.89µM*	u	u
N#C/C(=C\c1ccc(OCC(N)=O)cc1)c1ccccc1	3.8µM*	28%	22%	23%	25%	u
CCOC(=O)c1ccc2c(c1)N(CC(=O)N(C)c1ccccc1)C(=O)c1ccccc1S2	-7%	x	x	x	x	x
Cc1ccnc(Nc2nc(-c3ccc(O)cc3)cs2)c1	8.5µM*	3%	3.2µM*	x	2.5µM*	u
CCN(C(=O)CSc1nc2ccccc2n1Cc1cc(C)ccc1C)c1ccccc1	-7%	x	x	x	x	x
O=C(CCS(=O)(=O)c1ccccc1)NCCS(=O)(=O)c1ccccc1	-1%	-1%	6%	8%	6%	-6%
N/C(Cc1ccc(Cl)cc1Cl)=N\OC(=O)Cc1cccs1	5.4µM*	u	-3%	15%	10%	12%
CC(C)(C)C(=O)OCc1nc(-c2ccc(C(F)(F)F)cc2)cs1	15µM*	7%	0%	x	-4%	4%
COC(=O)C(C)N1C(=O)S/C(=C\c2cc(C)n(-c3ccccn3)c2C)C1=O (centres undefined)	2.7µM*	19%	2µM*	-59%	2µM*	1.6µM*
Cc1cccc(NC(=S)c2nc3ccccc3s2)c1	3µM*	u	u	18µM*	u	u
CC(=O)c1ccc(NC(=O)Nc2ccc3c(c2)N(C)C(=O)CS3)cc1	24µM*	-4%	16%	-20%	0%	-13%
